Rows were chosen to be rich in hits. Some 4.2% of all compounds tested hit in one or more screens of this group.
esBAF inh – inhibitors of esBAF chromatin remodeling in mouse ES cells; reporter increase, % at 12.5 µM; AID 602393; Bmi1-luciferase knock-in reporter, 24 h; 100% = twice the neutral-well signal; hit rate 2% among 350,000; in the data active means activation above about 40%; inconclusive means no clear call, values can overlap the other calls;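 further: 0% = median of the plate's neutral control wells and 100% = double that signal; a rise in the Bmi1 reporter signal indicates esBAF inhibition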
FXN GAA850 act – activators of GAA850 frataxin (FXN) promoter; HEK293 lucGAA850 FXN promoter luciferase reporter, 24 h; percent of 10 µM SAHA response; activation, % at 6 µM; hit rate 0.56% among 360,000; AID 540364;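 active means activation above the average of all compounds screened plus 3 SD, cutoff fixed separately per campaign, cut at about 7.5% in these data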;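 further: 0% = DMSO wells and 100% = 10 µM SAHA wells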
MITF TRPM1 HTS – increases MITF-driven TRPM1 promoter luciferase signal; SK-MEL-5 TRPM1-promoter luciferase, 24 h; % of positive control, neutral wells = 0; activation, % at 12.5 µM; hit rate 0.75% among 300,000; AID 588334;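 active means mean activation of at least 80% with every replicate also reaching 80%; inconclusive means mean reaches 80% but some replicate falls short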;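 further: 0% = neutral control wells and 100% = parthenolide positive control wells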
Wnt act – Wnt/beta-catenin pathway activation | hit rate 1.2% among 300,000 | activation, % at 9.35 µM | Wnt/beta-catenin reporter cell assay, activator, plate reader; in the data active means activation above about 30%, passing the limit was not always enough; inconclusive means no clear call, values can overlap the other calls;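 further: 0% = neutral control wells and 100% = positive control wells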
AHR activator – activators of human aryl hydrocarbon receptor; P35869; AHR-responsive luciferase reporter cells, luminescence; activation, % at 5 µM; hit rate 2.5% among 320,000; AID 2796; in the data active means activation above about 47%;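 further: 0% = vehicle wells and 100% = reference agonist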
Target sequence (P35869 whole entry, looked up): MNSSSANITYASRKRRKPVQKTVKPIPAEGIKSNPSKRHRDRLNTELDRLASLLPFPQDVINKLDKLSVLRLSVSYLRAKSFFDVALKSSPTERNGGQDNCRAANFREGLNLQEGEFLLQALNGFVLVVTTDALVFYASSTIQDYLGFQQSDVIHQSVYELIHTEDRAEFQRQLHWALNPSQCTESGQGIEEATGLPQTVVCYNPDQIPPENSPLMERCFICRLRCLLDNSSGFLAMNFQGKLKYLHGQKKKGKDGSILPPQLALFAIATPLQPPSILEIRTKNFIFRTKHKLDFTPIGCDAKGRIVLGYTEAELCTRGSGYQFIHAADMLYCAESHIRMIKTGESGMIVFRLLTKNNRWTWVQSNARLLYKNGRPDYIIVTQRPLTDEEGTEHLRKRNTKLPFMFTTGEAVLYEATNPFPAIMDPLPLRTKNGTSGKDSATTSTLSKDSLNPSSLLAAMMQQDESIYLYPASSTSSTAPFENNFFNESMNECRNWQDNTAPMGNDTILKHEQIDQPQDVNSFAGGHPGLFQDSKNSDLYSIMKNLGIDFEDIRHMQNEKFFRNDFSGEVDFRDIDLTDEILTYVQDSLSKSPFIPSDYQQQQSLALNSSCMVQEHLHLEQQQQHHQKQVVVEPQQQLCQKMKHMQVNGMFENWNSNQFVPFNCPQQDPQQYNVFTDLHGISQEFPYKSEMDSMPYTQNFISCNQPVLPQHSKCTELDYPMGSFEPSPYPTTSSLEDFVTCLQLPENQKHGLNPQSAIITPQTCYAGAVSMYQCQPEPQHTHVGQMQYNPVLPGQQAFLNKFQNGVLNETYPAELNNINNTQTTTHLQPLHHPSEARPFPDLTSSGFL
GAA30 counter – activates GAA30 frataxin promoter, counter-screen for GAA850 activators | activation, % at 6 µM | AID 588350 | HEK293 lucGAA30 FXN promoter luciferase, 24 h; DMSO = 0%, 5 µM ipriflavone = 100% | hit rate 66% among 1,900 | shares compounds with FXN GAA850 act;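 active means mean activation above the mean of solvent-only control wells plus 3 SD, cut at about 22% in these data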;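 further: counterscreen of GAA850 promoter hits where activity marks nonselective or luminescence artifacts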
FXN GAA850 conf – GAA850 FXN promoter activation confirmation. shares compounds with FXN GAA850 act. HEK293 lucGAA850 FXN promoter luciferase reporter, 24 h; 100% = activation by SAHA. activation, % at 6 µM. hit rate 86% among 1,900. AID 588351;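 active means mean activation above a set limit taken from the primary screen, cut at about 8% in these data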;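 further: 0% = DMSO wells and 100% = 10 µM SAHA wells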
The depositor's hits bear a star.

Results for CCNC(=S)Nc1sc2c(c1C#N)CCC(C)C2 (stereo unspecified) ?
esBAF inh: -1; FXN GAA850 act: 0; Wnt act: 12; AHR activator: -6

What do the screens show for `COc1ccc(/C=N\NC(=O)c2sccc2C)cc1Cn1nc(C)cc1C`?
esBAF inh: -9; FXN GAA850 act: 8.1*; MITF TRPM1 HTS: -21; Wnt act: 7; AHR activator: 57*; GAA30 counter: 42*; FXN GAA850 conf: 22*

Results for CCCc1ccc(OCc2ccc(C(=O)N/N=C/c3cccnc3)o2)cc1 ?
esBAF inh: 39; FXN GAA850 act: 6; MITF TRPM1 HTS: 67; Wnt act: 0

What do the screens show for `O=C(NNc1ccccc1F)c1ccccc1`?
FXN GAA850 act: 1; Wnt act: 3; AHR activator: -2

How did CC(=O)N1CCC(=NNC(=O)c2cccs2)CC1 do in these assays?
FXN GAA850 act: 8.7*; MITF TRPM1 HTS: 6; AHR activator: 21; GAA30 counter: 11; FXN GAA850 conf: 1

What do the screens show for `O=C(C[C@H]1C=C[C@@H](NC(=O)c2ccc(F)cc2)[C@@H](CO)O1)NCCc1ccccc1`?
esBAF inh: 1

What do the screens show for `CCOC1OC2C(CO)OC(n3cnc4c(N)ncnc43)C2O1` (stereo unspecified)?
esBAF inh: 6; FXN GAA850 act: 11*; MITF TRPM1 HTS: 13; Wnt act: -4; AHR activator: -3; GAA30 counter: 28*; FXN GAA850 conf: 9.2*

Results for Brc1ccc2oc(-c3ccn[nH]3)cc2c1 ?
FXN GAA850 act: 7.8*; Wnt act: inconclusive; AHR activator: -8; GAA30 counter: 116*; FXN GAA850 conf: 38*

Results for FC(F)(F)c1ccccc1Cc1c(-c2cccc(Br)c2)nc2ccc(Cl)cn12 ?
esBAF inh: 9; Wnt act: -1

Results for COc1ccc(C2=Nn3c(nnc3-c3ccncc3)SC2)cc1OC ?
esBAF inh: -13; FXN GAA850 act: 7; MITF TRPM1 HTS: 66; AHR activator: 24

What do the screens show for `CCN(CC)c1ccc(/C=C2/SC(=O)N(C(C)C)C2=O)o1`?
FXN GAA850 act: 8.0*; MITF TRPM1 HTS: -8; Wnt act: -24; GAA30 counter: 96*; FXN GAA850 conf: 32*

What do the screens show for `COc1ccc(-c2[nH]c3ccccc3c2SCCNC(=O)c2ccccc2)cc1`?
esBAF inh: 16; FXN GAA850 act: 22*; Wnt act: -5; AHR activator: 26; GAA30 counter: 2; FXN GAA850 conf: 5

Results for COc1ccc(-c2[nH]ncc2N=Nc2ccccc2)cc1 ?
FXN GAA850 act: -1; MITF TRPM1 HTS: 19; Wnt act: -2; AHR activator: 13

What do the screens show for `CCC(C)(C)n1nnnc1C(c1ccc(C)cc1)N(Cc1ccco1)Cc1cccs1` (stereo unspecified)?
esBAF inh: -25; FXN GAA850 act: 8.3*; MITF TRPM1 HTS: 5; Wnt act: -6; AHR activator: 0; GAA30 counter: 6; FXN GAA850 conf: 8.8*

Results for CNC[C@@H]1Oc2ncc(C#Cc3ccc(F)cc3)cc2C(=O)N([C@H](C)CO)C[C@@H]1C ?
esBAF inh: -5

Results for CCOC(=O)c1c(CSc2ccsc2)n(C)c2cc(Br)c(O)c(CN(C)C)c12 ?
FXN GAA850 act: 7.8*; MITF TRPM1 HTS: 1; Wnt act: 15; AHR activator: 5; GAA30 counter: -5; FXN GAA850 conf: 5

Results for Oc1c(C=Nc2ccccc2)sc2ccccc12 ?
FXN GAA850 act: 10*; MITF TRPM1 HTS: 17; Wnt act: -1; AHR activator: 6; GAA30 counter: 112*; FXN GAA850 conf: 38*

Results for Cc1ccc(C(=O)Nc2nnc(-c3ccco3)o2)cc1 ?
FXN GAA850 act: 5; MITF TRPM1 HTS: 20; Wnt act: 7; AHR activator: 9
